Values joined by “and” are separate entries in the source; they are usually repeats but may differ in a detail not shown here. Identical values can stand only once. Results filed as inconclusive are left out. Where a call stands in place of a potency, no number is given. Where a structure was tested more than once in an assay, its records may differ in their call. Active and inactive are the calls of the source. The call rests on the fitted dose curve; in most records, active means well fitted curve in the direction sought with a large enough effect; inconclusive means small, poorly fitted or top-dose-only effect, or another doubt; inactive means no such curve, though single readings can be large; an effect the other way counts as inactive or inconclusive.
What was measured:
[1] = target: Cytochrome P450 3A7 (Homo sapiens) (UniProt P24462); test: Cytochrome P450 family 3 subfamily A member 7 (CYP3A7) small molecule antagonists: luciferase biochemical qHTS assay (AID 1963596); further: nearly all actives have a fitted effect of over 40% in size
Chain of Cytochrome P450 3A7 (Homo sapiens) (P24462 whole entry, looked up): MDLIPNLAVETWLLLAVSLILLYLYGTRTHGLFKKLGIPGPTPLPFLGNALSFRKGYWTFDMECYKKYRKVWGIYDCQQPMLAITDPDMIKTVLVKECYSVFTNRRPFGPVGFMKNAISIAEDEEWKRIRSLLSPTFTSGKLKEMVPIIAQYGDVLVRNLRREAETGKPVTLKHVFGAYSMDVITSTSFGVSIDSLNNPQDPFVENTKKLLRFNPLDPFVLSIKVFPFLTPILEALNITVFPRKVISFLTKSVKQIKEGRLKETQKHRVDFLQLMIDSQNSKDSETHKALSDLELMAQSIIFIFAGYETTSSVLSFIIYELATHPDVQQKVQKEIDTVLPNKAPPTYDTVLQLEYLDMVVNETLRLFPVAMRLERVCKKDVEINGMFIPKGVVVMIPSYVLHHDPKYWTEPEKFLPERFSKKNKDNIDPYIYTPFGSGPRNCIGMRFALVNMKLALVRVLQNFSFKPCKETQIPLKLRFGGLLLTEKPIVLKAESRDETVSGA
Outline: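 Biochemical CYP3A7 activity measured with P450-Glo system: luciferin formed from proluciferin substrate in NADPH-driven reaction (1 h, room temperature) after 10 min compound preincubation. Signal in relative luminescence units.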

[2] = Viability qHTS for spleen associated tyrosine kinase inhibitor (SYKi) naive MV4-11 cells (AID 1963823); further: nearly all actives have a fitted effect of over 40% in size
Outline: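 Seeding of 500 SYKi-naive MV4-11 cells per well onto pre-dispensed compounds preceded a 72 hr incubation at 37 C. Luminescent CellTiter-Glo signal, read after 10 min at room temperature, reflected viable cells.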

[3] = Viability qHTS for spleen associated tyrosine kinase inhibitor (SYKi) drug resistant MV4-11 cells (AID 1963824); further: nearly all actives have a fitted effect of over 35% in size
Outline: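 SYK inhibitor-resistant MV4-11 AML cells, 500 per well, added to predispensed compounds and incubated 72 hr at 37 C, 5% CO2. Viability measured by CellTiter-Glo luminescence after 10 min at room temperature.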

[4] = Quantitative highthroughput screen to assess conditional lethalithy of NOMO1 cells grown in RPMI1640 with untreated serum (RPMI+s) (AID 1963876); further: nearly all actives have a fitted effect of over 35% in size
Outline: (§1)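 Each medium arm—HPLM with 10% dialyzed FBS, or RPMI1640 with 5 mM glucose and 10% untreated or dialyzed FBS—was screened against an 11-point, 3-fold compound titration for 48 h at 37 °C, with CellTiter-Glo luminescence as endpoint.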

[5] = Quantitative highthroughput screen to assess conditional lethalithy of NOMO1 cells grown in RPMI1640 with dialyzed fetal bovine serum (RPMI+ds) (AID 1963877); further: nearly all actives have a fitted effect of over 30% in size; on Viability: series mostly up to about 46 µM
Outline: as §1

[6] = Quantitative highthroughput screen to assess conditional lethalithy of P12 Ichikawa cells grown in RPMI1640 with dialyzed fetal bovine serum (RPMI+ds) (AID 1963880); settings: Potency: P12-Ichikawa viability; further: nearly all actives have a fitted effect of over 35% in size
Outline: as §1

[7] = Quantitative highthroughput screen to assess conditional lethalithy of P12 Ichikawa cells grown in RPMI1640 with untreated serum (RPMI+s) (AID 1963881); settings: Potency: viability; further: nearly all actives have a fitted effect of over 35% in size; on Viability: series mostly up to about 46 µM
Outline: as §1

[8] = Quantitative highthroughput screen to assess conditional lethalithy of SEM cells grown in RPMI1640 with unreated serum (RPMI+s) (AID 1963883); further: nearly all actives have a fitted effect of over 35% in size
Outline: as §1

[9] = Cellular viability qHTS for adrenocortical cancer (ACC) cell line SW-13 (AID 1963989); settings: SW-13 ACC cells viability, CellTiter-Glo, 48 h; activity (max response): stronger effect = lower value; further: nearly all actives have a fitted effect of over 65% in size;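 on activity (max response): cells grown in serum-free medium with ITS supplement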
Outline: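 Here, serum-free SW-13 cultures were dosed up to 46 uM. Following 48 h, ATP-dependent luminescence (CellTiter-Glo) reported viable cells, and logistic modeling produced IC50 values.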

[10] = Cellular viability qHTS for adrenocortical cancer (ACC) cell line NCI-H295R (AID 1963990); further: nearly all actives have a fitted effect of over 60% in size
Outline: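 Viability of NCI-H295R after 48 h of treatment (final up to 46 uM) measured through cellular ATP luminescence.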

[11] = Quantitative highthroughput screen to assess conditional lethalithy of NOMO1 cells grown in Human Plasma-Like Medium with dialyzed fetal bovine serum (HPLM+ds) (AID 1963878); further: nearly all actives have a fitted effect of over 35% in size
Outline: as §1

[12] = Quantitative highthroughput screen to assess conditional lethalithy of P12 Ichikawa cells grown in Human Plasma-Like Medium with dialyzed fetal bovine serum (HPLM+ds) (AID 1963879); settings: Potency: viability; further: nearly all actives have a fitted effect of over 35% in size; on Viability: series mostly up to about 46 µM
Outline: as §1

[13] = Quantitative highthroughput screen to assess conditional lethalithy of SEM cells grown in Human Plasma-Like Medium with dialyzed fetal bovine serum (HPLM+ds) (AID 1963882); further: nearly all actives have a fitted effect of over 35% in size; on Viability: series mostly up to about 46 µM
Outline: as §1

[14] = Quantitative highthroughput screen to assess conditional lethalithy of SEM cells grown in RPMI1640 with dialyzed fetal bovine serum (RPMI+ds) (AID 1963884); further: nearly all actives have a fitted effect of over 35% in size; on Viability: series mostly up to about 46 µM
Outline: as §1
Potency means the concentration at half of the fitted maximal effect.

Row | Compound | Potency [1] | Potency [2] | Potency [3] | Potency [4] | Potency [5] | Potency [6] | Potency [7] | Potency [8] | activity (max response) [9] | Potency [10] | Potency [11] | Potency [12] | Potency [13] | Potency [14] | Potency [9]
1 | O=c1[nH]cnc2[nH]ncc12 | inactive | inactive | inactive | inactive | inactive | inactive | inactive | inactive | 1.44% (inactive) and -3.08% (inactive) | inactive | – | – | – | – | –
2 | CCOC(=O)C1=C(N)Oc2ccc(Br)cc2C1C(C#N)C(=O)OCC (stereo not given) | inactive | 13.2 µM (active) and inactive | 8.33 µM (active) and 11.6 µM (active) | inactive | – | inactive | inactive | – | -2.87% (inactive) | inactive | inactive | inactive | inactive | – | –
3 | CN(C)c1cc(NC(=O)CNC(C)(C)C)c(O)c2c1C[C@@H]1C[C@H]3[C@H](N(C)C)C(=O)C(C(N)=O)=C(O)[C@@]3(O)C(=O)C1=C2O | inactive | inactive | inactive | inactive | – | inactive | – | inactive | – | – | inactive | inactive | inactive | inactive | –
4 | COc1ncnc(NS(=O)(=O)c2ccc(N)cc2)c1OC | inactive | inactive | inactive | 4.69 µM (active) | 7.43 µM (active) | 1.18 µM (active) | 1.66 µM (active) | 935 nM (active) | -3.79% (inactive) and 4.29% (inactive) | inactive | – | 1.18 µM (active) | 1.87 µM (active) | – | –
5 | CC(C)NCC(O)COc1ccc(COCCOC(C)C)cc1 (stereo not given) | inactive | inactive | inactive | inactive | – | inactive | inactive | inactive | 0.903% (inactive) | inactive | inactive | inactive | – | inactive | –
6 | COc1cc2c(cc1OC)CN(CCc1ccc(NC(=O)c3cc(OC)c(OC)cc3NC(=O)c3cnc4ccccc4c3)cc1)CC2 | inactive | inactive | inactive | inactive | inactive | – | – | – | -4.36% (inactive) | inactive | inactive | – | – | – | –
7 | Clc1ccc(C2(c3ccc(-c4cn[nH]c4)cc3)CCNCC2)cc1 | 12.6 µM (active) | 2.31 µM (active) and 2.63 µM (active) | 5.17 µM (active) and 7.42 µM (active) | 14.8 µM (active) | 4.18 µM (active) | – | – | 9350 nM (active) | – | 15.8 µM (active) | 3.32 µM (active) | 5.26 µM (active) | – | – | –
8 | CC(=O)c1cnc2ccc(-c3cc(Cl)c(O)c(Cl)c3)nc2c1NC1CCC(CN(C)C)CC1 (stereo not given) | inactive | 4.7 nM (active) and 0.8 nM (active) | 11.9 nM (active) and 2.9 nM (active) | 0.132 µM (active) | 0.132 µM (active) | 0.132 µM (active) | 0.148 µM (active) | 74.1 nM (active) | – | 0.212 µM (active) | 0.066 µM (active) | – | 0.0741 µM (active) | 58.8 nM (active) | 75.1 nM (active)
9 | CC[C@H](NC(C)C)[C@H](O)c1ccc(O)c2[nH]c(=O)ccc12 | inactive | inactive and 525 nM (active) | inactive | inactive | inactive | inactive | inactive | inactive | 3.1% (inactive) and 13.3% (inactive) | inactive | inactive | – | inactive | inactive | –
10 | NS(=O)(=O)c1cc2c(cc1Cl)NC(C(Cl)Cl)NS2(=O)=O (stereo not given) | inactive | inactive | inactive | inactive | inactive | inactive | inactive | inactive | – | inactive | inactive | – | inactive | inactive | –
11 | CCC[C@@H]1C[C@@H](C(=O)N[C@@H]([C@H]2O[C@H](SC)[C@H](O)[C@@H](O)[C@H]2O)[C@@H](C)O)N(C)C1 | inactive | inactive | inactive | inactive | inactive | inactive | inactive | inactive | – | inactive | – | inactive | inactive | inactive | –
12 | CN(C)c1nc(Cc2ccc(NC(=O)c3ccc(C(F)(F)F)cc3)cc2)nc(N(C)C)c1CC(=O)O | inactive | inactive | inactive | inactive | inactive | inactive | inactive | inactive | – | – | inactive | – | inactive | inactive | –
13 | CCC(C)(Oc1ccc(C2(c3ccc(OC(C)(CC)C(=O)O)cc3)CCCCC2)cc1)C(=O)O (stereo not given) | inactive | inactive | inactive | inactive | inactive | inactive | inactive | inactive | -4.64% (inactive) and -4.83% (inactive) | inactive | – | inactive | inactive | inactive | –
14 | CC[N+](CC)(CC)CCOc1cccc(OCC[N+](CC)(CC)CC)c1OCC[N+](CC)(CC)CC | inactive | inactive | inactive | inactive | inactive | inactive | inactive | inactive | 11.3% (inactive) and -11.4% (inactive) | inactive | – | – | inactive | inactive | –
15 | CCN[C@H]1C[C@H](C)S(=O)(=O)c2sc(S(N)(=O)=O)cc21 | inactive | inactive | inactive | inactive | inactive | inactive | inactive | inactive | 3.89% (inactive) and 5.72% (inactive) | inactive | inactive | – | inactive | – | –

From PubChem BioAssay (NCATS)
